Experimental findings from PubChem BioAssay (NCATS) are described below.

Records with an inconclusive call do not appear. A number with no mark means an inactive call. Activity calls are given as the source filed them. The call rests on the fitted dose curve; in most records, active means well fitted inhibition curve with a large enough effect; inconclusive means small, poorly fitted or top-dose-only effect; inactive means flat fitted curve, though single readings scatter.
On the % scale 0 is the no-effect control and ±100 the full control effect; potency means the concentration at half of the fitted maximal effect.

In the first experiment the test system is HEK293. Briefly: Cytotoxic Profiling of Annotated Libraries Using Quantitative High-Throughput Screening (AID 1296008). Further: nearly all actives have a fitted effect of over 60% in size. Particulars: Five cell lines viability, CellTiter-Glo ATP luminescence, 48-72 h; max response: hits give low values. The method, boiled down:
(§1)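 Cytotoxicity was measured as CellTiter-Glo ATP luminescence, read after 10 min at room temperature. Compound treatment of the cells lasted 48 or 72 hr at 37 degrees Celsius in a qHTS format.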
Take `O=C(Nc1ccc(S(=O)(=O)C(F)(F)F)cc1)C1=CCN(c2ncccc2C(F)(F)F)CC1`: the Potency is 8.2 µM (active). Regarding `COc1ccc(-c2ccc3c(N4CCOCC4)nc(N4CC(C)OC(C)C4)nc3n2)cc1CO` (stereo not given), the Potency was 1.16 µM (active). In the case of `Cc1cccc(C)c1OCc1cc(C(=O)N2CCC(c3ccncc3)CC2)no1`, the Potency is 6.51 µM (active). For the molecule `NCc1ccc(Nc2ncc(F)c(Nc3ccccc3)n2)cc1`, the Potency was 20.6 µM (active). With `CC(=O)OC12COC1CC(O)C1(C)C(=O)C(O)C3=C(C)C(OC(=O)C(O)C(NC(=O)OC(C)(C)C)c4ccccc4)CC(O)(C(OC(=O)c4ccccc4)C21)C3(C)C` (stereo not given), the max response was -76.3%.

With `C[C@@]1(O)[C@H](O)[C@@H](CO)O[C@H]1n1ccc(N)nc1=O`, the molecule was classed as inactive. For `C[C@@H]1C[C@H]2O[C@@H]2/C=C\C=C\C(=O)Cc2c(Cl)c(O)cc(O)c2C(=O)O1`, the Potency was 0.0873 µM (active).

On to `N=c1nc2n(cc1F)C1OC(CO)C(O)C1O2` (stereo not given), for which the Potency is 5.17 µM (active). Consider `c1cn2cc(-c3ccc4cn[nH]c4c3)nc(Nc3ccc(N4CCOCC4)cc3)c2n1`, for which the Potency is 18.4 µM (active). On the same count and under the same terms, for `Cc1cc(C)c(Nc2ccnc(Nc3ccc(C#N)cc3)n2)c(C)c1` the value was 5.17 µM (active); for `Cc1nc(Nc2n[nH]c3c2CN(C(=O)NC(CN(C)C)c2ccccc2)C3(C)C)c2sccc2n1` (stereo not given), 0.0146 µM (active).

For the molecule `C[C@H]1C(=O)N2c3ccccc3[C@@]3(O)C[C@@H]4C(=O)N[C@](C)(c5nc6ccccc6c(=O)n54)N1[C@@H]23`, the max response is -0.775%. Consider `O=C(O)/C=C/c1ccc(-c2ccc(O)c(C34CC5CC(CC(C5)C3)C4)c2)cc1`, for which the Potency is 0.731 µM (active). For `CC1=C(C(=O)O[C@@H]2O[C@H](COC3OCC(O)C(O)C3O)[C@@H](O)[C@H](O)[C@H]2O)C(C)(C)CCC1` (stereo not given in full), the max response is -9.72%. Consider `C=C1C(=O)O[C@@H]2C/C(C)=C\C(=O)/C=C(\C)[C@@H](OC(=O)/C(C)=C\C)[C@H](O)[C@@H]12`, for which the Potency is 1.61 µM (active).

As to `O=C(c1cc2c(cc1F)OC(c1ccc(F)cc1)(c1ccc(Cl)cc1Cl)O2)N1CCOCC1` (stereo not given), the Potency was 11.6 µM (active).

`C/C=C/C=C/C=C/C(=O)OC1C=C(C=O)C(O)(C(=O)O)C2(C)CCCC(C)(C)C12` (stereo not given): the max response was 1.26%.

On to `Cc1cc(-c2cc(O)ccc2Cl)cc2nnc(Nc3ccc(OCCN4CCCC4)cc3)nc12`, for which the Potency was 3.26 µM (active). As to `Cc1ccc(S(=O)(=O)Nc2ccccc2N2CCCCC2)s1`, the Potency was 18.4 µM (active). Same read-out and setting: for `COc1cc(C(=O)NC2CCN(C)CC2)c(F)cc1Nc1ncc2c(n1)N(C1CCCC1)CC(F)(F)C(=O)N2C` the value was 0.0184 µM (active); for `Cc1c[nH]c2nccc(Oc3c(F)cc(Nc4cc(Cl)nc(N)n4)cc3F)c12`, 5.8 µM (active). Consider `CC(C)C(CO)Nc1nc(Nc2cc(N)cc(Cl)c2)c2ncn(C(C)C)c2n1` (stereo not given), for which the Potency is 16.4 µM (active). Turning to `CC(Oc1cc(-n2cnc3ccc(CN4CCN(C)CC4)cc32)sc1C(N)=O)c1ccccc1C(F)(F)F` (stereo not given), the Potency was 1.3 µM (active). Take `CC(=O)O[C@H]1C(=O)[C@@]2(C)[C@H]([C@H](OC(=O)c3ccccc3)[C@]3(O)C[C@H](OC(=O)[C@H](O)[C@@H](NC(=O)c4ccccc4)c4ccccc4)C(C)=C1C3(C)C)[C@]1(OC(C)=O)CO[C@@H]1C[C@@H]2O`: the Potency is 0.0055 µM (active). Same read-out and setting: with `C[C@@H](Oc1cc(-n2cnc3ccc(OC4CCN(C)CC4)cc32)sc1C(N)=O)c1ccccc1C(F)(F)F` the figure was 0.0411 µM (active).

The subject of a further experiment is HaCat. The description is as above. Particulars: Five cell lines viability, CellTiter-Glo ATP luminescence, 48-72 h; max response: hits give low values. An outline of the steps:
as §1
For orientation: ATP-based viability assays read luminescence as a measure of living cells.
Regarding `CC(=O)O[C@@H]1[C@H](O)[C@@H](O[C@@H]2O[C@@H](C)[C@H](O[C@@H]3OC[C@@H](O)[C@H](O[C@@H]4OC[C@@H](O)[C@H](O)[C@H]4O)[C@H]3O)[C@@H](O[C@@H]3O[C@H](CO)[C@@H](O)[C@H](O)[C@H]3O)[C@H]2O)[C@H](OC(=O)[C@]23CCC(C)(C)C[C@H]2C2=CCC4[C@@]5(C)CC[C@H](O[C@@H]6O[C@H](C(=O)O)[C@@H](O)[C@H](O[C@@H]7OC[C@@H](O)[C@H](O)[C@H]7O)[C@H]6O[C@@H]6O[C@H](CO)[C@H](O)[C@H](O)[C@H]6O)[C@@](C)(C=O)C5CC[C@@]4(C)[C@]2(C)CC3)O[C@@H]1C` (stereo not given in full), the max response is 0.448%.

For the molecule `COc1ccc(-c2cnc(-c3cccc4c3-c3ccccc3C4=O)o2)cc1`, the max response was -2.01%. With `CCCC(=O)O[C@@H]1[C@@H]2[C@@H](OC(C)=O)[C@]3(C)C(=O)[C@H]4[C@@H](OC(C)=O)C(C)(C)C[C@H]4[C@]3(C)C(=O)[C@@]2(OC(C)=O)C[C@@H]1C`, the molecule was classed as inactive.

As for `COC1=CC(=O)CC(C)C12Oc1cc(OC)cc(O)c1C2=O` (stereo not given), the max response is 4.13%. For `CCCC(=O)NCCc1csc(-c2ccc(Cl)cc2)n1`, the max response is -70.2%. `O=C(/C=C/c1ccccc1)OC[C@]12O[C@H]1[C@@H](O)[C@@H]1C=CO[C@@H](O[C@@H]3O[C@H](CO)[C@@H](O)[C@H](O)[C@H]3O)[C@@H]12`: the outcome was inactive. Take `CO[C@H]1C[C@@H]2CC[C@@H](C)[C@@](O)(O2)C(=O)C(=O)N2CCCC[C@H]2C(=O)O[C@H]([C@H](C)C[C@@H]2CC[C@@H](OP(C)(C)=O)[C@H](OC)C2)CC(=O)[C@H](C)/C=C(\C)[C@@H](O)[C@@H](OC)C(=O)[C@H](C)C[C@H](C)/C=C/C=C/C=C/1C`: the max response is -0.379%. `NC(=O)c1csc(C2OC(CO)C(O)C2O)n1` (stereo not given): the max response is 2.41%.

Consider `C=CC(C)(C)c1[nH]c2cc3c(cc2c1CC1NC(=O)C2=CCCN2C1=O)C=CC(C)(C)O3` (stereo not given), for which the molecule was classed as inactive. With `C[C@@H]1N[C@H]2N(C1=O)c1ccccc1[C@@]2(O)C[C@@H]1C(=O)N[C@@H](C)c2nc3ccccc3c(=O)n21`, the max response is 1.5%.
